# Results from the supplement of paper PMC9694430.
# Experiments:
# Test in all cases: thermal shift delta Tm vs DMSO control; higher = stronger stabilization (binding)
# Settings in all cases: 12.5 µM; protein concentration 2 µM
# LOC_OS01G01410-cb001 = system: LOC_OS01G01410-cb001
# How it was run: (§1)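 Purified, E. coli-expressed rice kinase domain constructs were tested by differential scanning fluorimetry in 96-well plates: 19.5 μl of 2 μM kinase in 100 mM potassium phosphate pH 7.5, 150 mM NaCl, 10% glycerol, 5 × SYPRO Orange, plus compound in DMSO. Fluorescence was read from 25°C to 95°C at 0.05°C/s. Melting temperatures came from Boltzmann fits, and the shift is the triplicate mean relative to protein with DMSO alone.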
# LOC_OS01G02750-cb003 = system: LOC_OS01G02750-cb003
# How it was run: as §1
# LOC_OS01G10900-cb004 = system: LOC_OS01G10900-cb004
# How it was run: as §1
# LOC_OS01G13800-cb001 = system: LOC_OS01G13800-cb001
# How it was run: as §1
# LOC_OS01G14860-cb001 = system: LOC_OS01G14860-cb001
# How it was run: as §1
# LOC_OS01G21960-cb002 = system: LOC_OS01G21960-cb002
# How it was run: as §1
# LOC_OS01G39600-cb002 = system: LOC_OS01G39600-cb002
# How it was run: as §1
# LOC_OS01G48390-cb002 = system: LOC_OS01G48390-cb002
# How it was run: as §1
# LOC_OS01G51400-cb002 = system: LOC_OS01G51400-cb002
# How it was run: as §1
# LOC_OS01G52050-cb004 = system: T1, LOC_OS01G52050-cb004
# T1 sequence (whole entry): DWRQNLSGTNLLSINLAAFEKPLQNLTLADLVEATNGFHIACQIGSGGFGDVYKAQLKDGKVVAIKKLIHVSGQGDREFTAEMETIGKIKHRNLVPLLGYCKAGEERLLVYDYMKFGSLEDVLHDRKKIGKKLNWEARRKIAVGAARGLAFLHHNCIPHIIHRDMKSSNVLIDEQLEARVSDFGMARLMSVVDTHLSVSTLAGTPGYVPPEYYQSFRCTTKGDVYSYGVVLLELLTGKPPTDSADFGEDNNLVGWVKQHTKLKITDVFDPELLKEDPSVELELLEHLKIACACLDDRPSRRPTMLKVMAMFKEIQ
# How it was run: as §1
Compound,thermal shift delta Tm (LOC_OS01G01410-cb001) [°C],thermal shift delta Tm (LOC_OS01G02750-cb003) [°C],thermal shift delta Tm (LOC_OS01G10900-cb004) [°C],thermal shift delta Tm (LOC_OS01G13800-cb001) [°C],thermal shift delta Tm (LOC_OS01G14860-cb001) [°C],thermal shift delta Tm (LOC_OS01G21960-cb002) [°C],thermal shift delta Tm (LOC_OS01G39600-cb002) [°C],thermal shift delta Tm (LOC_OS01G48390-cb002) [°C],thermal shift delta Tm (LOC_OS01G51400-cb002) [°C],thermal shift delta Tm (LOC_OS01G52050-cb004) [°C]
"Cc1cc(Nc2ncnc3ccc(NC4=NC(C)(C)CO4)cc23)ccc1Oc1ccn2ncnc2c1 [Irbinitinib (ARRY-380, ONT-380)]",0.46,-5.11,0.3,-0.06,-1.49,-0.98,-4.96,-0.78,-3.07,1.03
COCC(=O)NC/C=C/c1ccc2ncnc(Nc3ccc(Oc4ccc(C)nc4)c(C)c3)c2c1,1.96,0.21,0.42,0.2,0.11,-0.07,1.61,0.4,0.03,0.35
CC(C)(O)CNc1ncc(-c2ccnc(Nc3ccnc(Cl)c3)n2)c(CC2CC2)n1,0.77,0.82,4.56,-0.19,2.06,0.91,-0.42,0.33,0.19,0.5
CC(=O)Nc1nc(C)c(-c2ccc(Cl)c(S(=O)(=O)NCCO)c2)s1,0.98,1.63,1.52,0.63,0.16,1.07,-0.18,0.24,0.16,0.93
